# High-throughput results (PubChem)
# Sampled rows, rich in hits. Any-hit rate of the full collection: about 0.93%.
# PTPN22 act = activators of human LYP (PTPN22) phosphatase. Q9Y2R2. recombinant LYP, DiFMUP fluorescence; 0 = plate median, 100 = signal doubled. activation, % at 2 µM. 0.11% of 96,000 active. AID 697;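 active means activation at 2 µM above a set limit, the mean plus 5 SD, cut at about 37% in these data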
# Target sequence (Q9Y2R2 whole entry, looked up): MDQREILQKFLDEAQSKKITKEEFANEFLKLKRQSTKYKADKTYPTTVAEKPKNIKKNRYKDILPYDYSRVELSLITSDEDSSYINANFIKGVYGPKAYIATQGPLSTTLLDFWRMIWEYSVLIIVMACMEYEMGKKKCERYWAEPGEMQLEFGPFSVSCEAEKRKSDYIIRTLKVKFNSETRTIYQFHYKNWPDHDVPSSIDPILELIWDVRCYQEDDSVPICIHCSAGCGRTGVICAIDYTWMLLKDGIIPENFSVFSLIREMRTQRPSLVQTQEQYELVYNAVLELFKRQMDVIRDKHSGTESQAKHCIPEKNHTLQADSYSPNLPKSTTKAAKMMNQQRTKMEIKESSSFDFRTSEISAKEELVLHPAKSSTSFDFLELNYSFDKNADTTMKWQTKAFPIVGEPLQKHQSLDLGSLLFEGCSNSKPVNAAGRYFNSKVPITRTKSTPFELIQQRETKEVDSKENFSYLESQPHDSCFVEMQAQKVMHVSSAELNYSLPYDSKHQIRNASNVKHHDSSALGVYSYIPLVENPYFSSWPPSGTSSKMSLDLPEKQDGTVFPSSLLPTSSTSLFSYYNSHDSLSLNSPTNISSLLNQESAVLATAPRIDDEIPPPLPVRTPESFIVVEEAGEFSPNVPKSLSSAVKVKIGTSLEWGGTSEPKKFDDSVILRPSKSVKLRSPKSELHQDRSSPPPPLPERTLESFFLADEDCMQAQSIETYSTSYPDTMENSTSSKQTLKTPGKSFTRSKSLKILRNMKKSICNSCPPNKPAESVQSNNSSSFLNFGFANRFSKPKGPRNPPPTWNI
# PLK1 inh = PLK1 (human) kinase inhibition | recombinant PLK1 kinase, TR-FRET peptide phosphorylation | inhibition, % at 10 µM | P53350 | 0.53% of 97,000 active;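 active means inhibition of 50% or more in the single-concentration screen; inactive means inhibition below 50%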;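 further: 0% = DMSO max control and 100% = H-89 dihydrochloride min control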
# Plk1 PBD FP = blocks phosphopeptide binding to human Plk1 polo box domain; 0.13% of 97,000 active; P53350; inhibition, %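 (tested at about 20 µM)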; Plk1 PBD phosphopeptide binding, fluorescence polarization; in the data active means inhibition above about 34%, passing the limit was not always enough
# PTPN22 inh 2 = LYP (human) phosphatase inhibition; Q9Y2R2; recombinant LYP catalytic domain, DiFMUP fluorescence; inhibition, % at 2 µM; 0.21% of 96,000 active; AID 640;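 active means inhibition at 2 µM at or above a set limit, the screen mean plus 3 SD, cut at about 24% in these data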;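 further: 0% = DMSO with enzyme and 100% = enzyme fully blocked by orthovanadate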
# PLK1 confirm = confirmation of human PLK1 kinase inhibitors; inhibition, % at 10 µM; shares compounds with PLK1 inh; recombinant PLK1 kinase, TR-FRET peptide phosphorylation; AID 744; 20% of 210 active;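 active means inhibition at or above 50% in each of two repeat confirmation tests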;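 further: 0% = DMSO max control and 100% = H-89 kinase-blocked min control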
# TR-FRET interf = counter-screen for Plk1 inhibitors: compound assay interference; shares compounds with PLK1 inh; Plk1 TR-FRET assay interference, compound added post-reaction; inhibition (interference), % at 10 µM; 210 tested, under 10 active;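 active means both duplicate runs show 50% or greater inhibition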;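 further: 0% = DMSO max control and 100% = H-89 min control inhibited reaction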
# * marks the source's active call; other numbers are inactive results; ? = inconclusive; . = no result given.
SMILES,PTPN22 act,PLK1 inh,Plk1 PBD FP,PTPN22 inh 2,others
O=C(c1nn2cccnc2c1Cl)N1CCN(c2ccccc2)CC1,8,-10,0,-11,
O=c1[nH]cnc2scc(-c3cccs3)c12,3,73*,1,-6,PLK1 confirm=65*;TR-FRET interf=-49
Cc1ccc(-c2nnc3n2N=C(c2ccccc2Br)CS3)cc1,-8,-10,10,8,
N#Cc1c(/N=C/C=C/c2ccccc2)sc2c1CCCC2,0,-8,-16,2,
CCOc1ccc(-c2csc(N)c2C(=O)OC)cc1,-29,-4,15,30*,
COc1cccc(Nc2ncnc3nc[nH]c23)c1,-8,84*,16,8,PLK1 confirm=70*;TR-FRET interf=-45
NC(=O)c1ccc(C(F)(F)F)n(Cc2cccc(Cl)c2)c1=O,8,75*,24,-5,PLK1 confirm=62*;TR-FRET interf=-56
CCN1CCN(CCNC(=O)C2CCCN(Cc3nc(-c4cccc(Cl)c4)oc3C)C2)CC1 (centres undefined),.,57*,-3,.,
CCNC(=S)NNC(=O)c1csc2ccccc12,-9,-19,-24,12,
O=C(Nc1ccccc1Cl)N1CCN(c2ccccn2)CC1,3,-14,-18,-4,
Cc1ccccc1-c1nc(CS(=O)CC(=O)NCc2ccccc2)c(C)o1 (centres undefined),.,79*,-6,.,PLK1 confirm=-17;TR-FRET interf=-54
COc1cccc(CN2CCN(C(=O)c3ccco3)CC2)c1OC,-4,-1,10,8,
O=C(NCCN1C(=O)C2C3C=CC(C3)C2C1=O)Nc1ccc(Br)cc1 (centres undefined),.,72*,8,.,PLK1 confirm=-5;TR-FRET interf=-47
O=C(c1ccc(S(=O)(=O)N2CCOCC2)cc1)N1CCN(c2ccccc2F)CC1,-2,-13,-21,1,
c1cncc(-c2nnc(C3CCCCC3)o2)c1,-4,-14,-9,2,
O=c1[nH]cnc2scc(-c3ccccc3)c12,-1,68*,15,-2,
CCOC(=O)C1CCN(c2ncnc3c2cnn3-c2ccccc2)CC1,1,-13,2,-4,
CCOc1ccc2nc3c(cc2c1)CN(CCCO)C(=NCCOC)S3,17,-2,-30,-19,
O=C(CCSc1ccccc1)Nc1ccc(OCc2ccccc2)cc1,4,-8,-2,2,
Cc1ccc(CNc2ccc(N3CCOCC3)cc2)s1,-1,-3,-2,0,
C=CCNC(=S)NNC(=O)c1cccn(Cc2ccc(Cl)c(Cl)c2)c1=O,-25,-19,-5,28*,
C=CCNC(=S)NNC(=O)c1cccc2ccccc12,0,0,-5,4,
CCOC(=O)c1ccc(NC(=O)CCc2nc(-c3ccc(Cl)cc3)no2)cc1,6,-4,8,-9,
CCn1c(=O)cc(SCC(=O)Nc2ccc3c(c2)OCO3)c2ccccc21,-14,-7,17,18,
O=C(NCc1cccs1)c1csc2ccccc12,-2,5,-13,6,
SMILES,PTPN22 act,PLK1 inh,Plk1 PBD FP,PTPN22 inh 2,others
COCCn1c(=O)c2cc3c(=O)n(CCOC)c(=O)c3cc2c1=O,10,5,-5,-9,
O=C(NCc1ccc2c(c1)OCO2)Oc1ccccc1,.,83*,18,.,PLK1 confirm=-1;TR-FRET interf=-53
Cc1oc(-c2ccc(Cl)cc2)nc1CN1CCCC(C(=O)NCCCN2CCCC2=O)C1 (centres undefined),.,73*,-34,.,PLK1 confirm=-10;TR-FRET interf=-56
CCOC(=O)C1CCN(C(=O)CN(c2ccc(OC)cc2)S(=O)(=O)c2c(C)noc2C)CC1,3,-23,14,-5,
O=C1c2ccccc2-c2onc3ccc(NCCCn4ccnc4)c1c23,4,68*,35,-5,
Cn1ncc(Cl)c1C(=O)NC(=S)Nc1sc2c(c1C#N)CCCCC2,6,-13,-6,-4,
C=CCNC(=O)c1nn2cccnc2c1Cl,4,130*,3,-5,PLK1 confirm=-4;TR-FRET interf=-53
Cc1ccc(C(=O)C(C(=O)/C=C/c2ccccc2)=C2SCCCS2)cc1,4,-7,12,-4,
O=C(NC(NC(=S)Nc1ccccc1)C(Cl)(Cl)Cl)c1cccc(Cl)c1 (centres undefined),4,-11,9,0,
CN(C)CCCNc1ncnc2c1cnn2-c1ccccc1,-7,67*,23,5,
CCOc1ccc(NC(=O)CCn2c(=O)[nH]c3ccsc3c2=O)cc1,-13,-1,12,12,
O=C(Nc1nnc(CCS(=O)(=O)c2ccc(Br)cc2)s1)c1ccc([N+](=O)[O-])cc1,-15,-2,-16,18,
COc1ccc(CNC(=O)CS(=O)Cc2nc(-c3ccccc3C)oc2C)cc1 (centres undefined),.,67*,-1,.,
CC(=O)Nc1cccc(NC(=O)CCn2cnc3cc(C)c(C)cc32)c1,-25,-8,-11,25*,
Cc1ccc2c(c1)/C(=N/OC(=O)c1ccc(F)cc1)CCS2,5,124*,-27,-2,PLK1 confirm=-3;TR-FRET interf=-42
O=C(O)C1CCCCC1C(=O)NCc1cn2ccccc2n1 (centres undefined),.,71*,41,.,PLK1 confirm=-5;TR-FRET interf=-49
Cc1cc(C(=O)N/N=C/c2cccc(Cl)c2Cl)no1,3,88*,-2,-6,PLK1 confirm=-8;TR-FRET interf=-49
Cc1ccc(Nc2ncnc3nc[nH]c23)cc1Cl,3,76*,-6,-6,PLK1 confirm=36;TR-FRET interf=-56
COc1ccc(OCc2nnc3n2N=C(c2ccc(OC)cc2)CS3)cc1,.,83*,-21,.,PLK1 confirm=-2;TR-FRET interf=-49
Cc1nnc(SCC(=O)N/N=C/c2cn(-c3ccccc3)nc2-c2ccccc2)n1-c1ccccc1,-22,-11,-28,25*,
Cc1cccc(Cn2c(N3CCc4ccccc4C3)nc3c2c(=O)[nH]c(=O)n3C)c1,-11,-3,17,12,
COc1ccccc1N1CCN(S(=O)(=O)c2ccc(F)cc2)CC1,-23,82*,8,23,PLK1 confirm=-4;TR-FRET interf=-54
CCn1ccc(C(=O)Nc2ccc(Cl)cn2)n1,.,71*,2,.,PLK1 confirm=-8;TR-FRET interf=-57
O=C(CC1(O)C(=O)Nc2ccccc21)c1ccccc1 (centres undefined),.,65*,-12,.,
O=c1cc(N2CCOCC2)[nH]c(=O)n1-c1ccc(Cl)cc1,.,74*,-5,.,PLK1 confirm=6;TR-FRET interf=-41
SMILES,PTPN22 act,PLK1 inh,Plk1 PBD FP,PTPN22 inh 2,others
Cc1oc(-c2ccc(Cl)cc2)nc1CS(=O)CC(=O)NCCN1CCCC1 (centres undefined),.,60*,-2,.,
NS(=O)(=O)c1ccc(Nc2nc(-c3ccc(O)cc3O)cs2)cc1,0,72*,17,0,PLK1 confirm=?;TR-FRET interf=-45
NC(=O)c1ccc(C(F)(F)F)n(Cc2ccc(Cl)cc2)c1=O,20,81*,-19,-18,PLK1 confirm=56*;TR-FRET interf=-49
O=C(c1ccco1)N1CCN=C1SCc1cccnc1,2,-9,16,-3,
O=C(O)CCC(=O)Nc1ccc(OCC(=O)O)cc1,7,-7,-18,-5,
CCCn1c(Nc2ccc(Cl)cc2)nc2ccccc21,-35,-8,5,38*,
CCC1(N(C(C)=O)c2ccc(OC)cc2)C(=O)c2ccccc2C1=O,13,1,1,-15,
CC(C)c1nc2n[nH]c(N)c2c2c1CSC(C)(C)C2,7,59*,-14,-4,
CCOC(=O)c1ccc(NC(=S)NCCCN2CCCCC2)cc1,0,113*,-17,5,PLK1 confirm=-3;TR-FRET interf=-49
CCOc1ccc(NC(=O)NCCCN2CCCC2)cc1,-5,9,27,8,
